The values below come from PubChem BioAssay (NCATS).

Structures are written as SMILES. Records with an inconclusive call do not appear. The source made the active and inactive calls. Unless noted, the call rests on the fitted dose curve; in most records, active means well fitted curve in the direction sought with a large enough effect; inconclusive means small, poorly fitted or top-dose-only effect, or another doubt; inactive means no such curve, though single readings can be large; an effect the other way counts as inactive or inconclusive.

In assay [1] the target is D(1A) dopamine receptor (Homo sapiens) (UniProt P21728). The assay can be described thus: HTS Assay for Allosteric Agonists of the Human D1 Dopamine Receptor: Primary Screen for Potentiators (AID 488982). Further: 0% is about no effect. The gist of the method: (§1)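 Tetracycline-induced HEK293 T-REx cells force-coupled to calcium signalling were incubated overnight at 30 C and dye-loaded at room temperature. Calcium flux over 180 s after compound addition flagged agonists; a further 180 s read after EC20 dopamine flagged potentiators.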

Assay [2] shares this target. Briefly: HTS Assay for Allosteric Agonists of the Human D1 Dopamine Receptor: Primary Screen for Antagonists (AID 488983).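 Further: calcium flux response to an EC80 dopamine challenge measured with no-wash dye; nearly all actives have a fitted effect of over 65% in size.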 Further: potency means the concentration at half of the fitted maximal effect. In outline: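 Kinetic fluorescence at 1 cycle/sec tracked intracellular calcium in force-coupled, tetracycline-inducible HEK293 T-REx D1 cells. Loss of response to an EC80 dopamine dose, given 180 s after compound, marked antagonists.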
Assay [3] can be described thus: Validation screen for small molecules that induce genotoxicity in human embryonic kidney (HEK293T) cells expressing luciferase-tagged ELG1 (AID 493106). Further: potency means the concentration at half of the fitted maximal effect. In outline:
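Cells were dispensed at 2,000 per well, then 23 nL compound or DMSO was pinned in. After 16 hr at 37 °C and 5% CO2, ONE-Glo reagent was added. Luciferase activity was measured following 30 min at room temperature.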

Assay [4] deals with ATPase family AAA domain-containing protein 5 (Homo sapiens) (UniProt Q96QE3). Briefly: Validation screen for small molecules that inhibit ELG1-dependent DNA repair in human embryonic kidney (HEK293T) cells expressing luciferase-tagged ELG1 (AID 493107). Further: nearly all actives have a fitted effect of over 70% in size. Further: potency means the concentration at half of the fitted maximal effect. The gist of the method: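 Cells are dispensed in 1536-well format, then 5-fluorouridine and compound are pinned in. After a 16 hr incubation at 37 °C and 5% CO2, ONE-Glo is added and luciferase measured on a CCD imager.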

In assay [5] the target is Thyrotropin-releasing hormone receptor (Homo sapiens) (UniProt P34981). The assay can be described thus: qHTS for Small Molecule Agonists and Allosteric Enhancers of Human TRH Receptor: Validation Screen for Agonists (AID 493127;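 active means calcium activation more than 3 SD above the typical response in the agonist read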;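 further: intracellular calcium rise by fluo-8 fluorescence before TRH EC20 addition; 0% is about no effect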). The note with it: TRH receptor agonist cell assay; at 2 µM; stronger effect = higher value. The gist of the method: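 Compounds are added by online pintool to dye-loaded TRHR cells while fluorescence is recorded every second. A rise in calcium signal during the agonist read marks activation; a later 10 nM TRH addition (EC20) serves the separate enhancer mode.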
Background: qHTS replaces the single test concentration by a dilution series.

Assay [6] in a line: qHTS for Inhibitors of Cell Surface uPA Generation: Validation Assay (AID 493164).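 Further: RAW 264.7 macrophage cells exposed to compound for 18 h; 0% is about no effect.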 In outline: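 ATP-Lite luminescence read-out: ATP remains high when uPA activity-dependent LF translocation into the cytoplasm is blocked. RAW 264.7 cells, 18 h compound exposure at 37 C; 7-point titration, 2.45 nM to 38.3 uM final.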
Assay [7] can be described thus: Nrf2 qHTS screen for inhibitors: Validation (AID 493153; active means well fitted inhibition curve with a large enough effect in the main read-out, with a control signal flat, not every such curve was filed as active). The following applies: Potency: luciferase luminescence; viability change: measured here: cytotoxicity max response. In outline:
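A549 ARE_Fluc, 5% FBS OPTI-MEM; cpd titration, 18-24 h, 37°C/5% CO2. Read 1: CellTiter-Fluor (Ex 405/Em 525), cytotox. Read 2: luciferase lum, Nrf2 activity.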

Assay [8] concerns the target D(1A) dopamine receptor (Homo sapiens) (UniProt P21728). Briefly: HTS Assay for Allosteric Agonists of the Human D1 Dopamine Receptor: Primary Screen for Agonists (AID 488981). Further: 0% is about no effect. The gist of the method:
as §1

Chain of ATPase family AAA domain-containing protein 5 (Homo sapiens) (Q96QE3 whole entry, looked up, the tested form may be a part): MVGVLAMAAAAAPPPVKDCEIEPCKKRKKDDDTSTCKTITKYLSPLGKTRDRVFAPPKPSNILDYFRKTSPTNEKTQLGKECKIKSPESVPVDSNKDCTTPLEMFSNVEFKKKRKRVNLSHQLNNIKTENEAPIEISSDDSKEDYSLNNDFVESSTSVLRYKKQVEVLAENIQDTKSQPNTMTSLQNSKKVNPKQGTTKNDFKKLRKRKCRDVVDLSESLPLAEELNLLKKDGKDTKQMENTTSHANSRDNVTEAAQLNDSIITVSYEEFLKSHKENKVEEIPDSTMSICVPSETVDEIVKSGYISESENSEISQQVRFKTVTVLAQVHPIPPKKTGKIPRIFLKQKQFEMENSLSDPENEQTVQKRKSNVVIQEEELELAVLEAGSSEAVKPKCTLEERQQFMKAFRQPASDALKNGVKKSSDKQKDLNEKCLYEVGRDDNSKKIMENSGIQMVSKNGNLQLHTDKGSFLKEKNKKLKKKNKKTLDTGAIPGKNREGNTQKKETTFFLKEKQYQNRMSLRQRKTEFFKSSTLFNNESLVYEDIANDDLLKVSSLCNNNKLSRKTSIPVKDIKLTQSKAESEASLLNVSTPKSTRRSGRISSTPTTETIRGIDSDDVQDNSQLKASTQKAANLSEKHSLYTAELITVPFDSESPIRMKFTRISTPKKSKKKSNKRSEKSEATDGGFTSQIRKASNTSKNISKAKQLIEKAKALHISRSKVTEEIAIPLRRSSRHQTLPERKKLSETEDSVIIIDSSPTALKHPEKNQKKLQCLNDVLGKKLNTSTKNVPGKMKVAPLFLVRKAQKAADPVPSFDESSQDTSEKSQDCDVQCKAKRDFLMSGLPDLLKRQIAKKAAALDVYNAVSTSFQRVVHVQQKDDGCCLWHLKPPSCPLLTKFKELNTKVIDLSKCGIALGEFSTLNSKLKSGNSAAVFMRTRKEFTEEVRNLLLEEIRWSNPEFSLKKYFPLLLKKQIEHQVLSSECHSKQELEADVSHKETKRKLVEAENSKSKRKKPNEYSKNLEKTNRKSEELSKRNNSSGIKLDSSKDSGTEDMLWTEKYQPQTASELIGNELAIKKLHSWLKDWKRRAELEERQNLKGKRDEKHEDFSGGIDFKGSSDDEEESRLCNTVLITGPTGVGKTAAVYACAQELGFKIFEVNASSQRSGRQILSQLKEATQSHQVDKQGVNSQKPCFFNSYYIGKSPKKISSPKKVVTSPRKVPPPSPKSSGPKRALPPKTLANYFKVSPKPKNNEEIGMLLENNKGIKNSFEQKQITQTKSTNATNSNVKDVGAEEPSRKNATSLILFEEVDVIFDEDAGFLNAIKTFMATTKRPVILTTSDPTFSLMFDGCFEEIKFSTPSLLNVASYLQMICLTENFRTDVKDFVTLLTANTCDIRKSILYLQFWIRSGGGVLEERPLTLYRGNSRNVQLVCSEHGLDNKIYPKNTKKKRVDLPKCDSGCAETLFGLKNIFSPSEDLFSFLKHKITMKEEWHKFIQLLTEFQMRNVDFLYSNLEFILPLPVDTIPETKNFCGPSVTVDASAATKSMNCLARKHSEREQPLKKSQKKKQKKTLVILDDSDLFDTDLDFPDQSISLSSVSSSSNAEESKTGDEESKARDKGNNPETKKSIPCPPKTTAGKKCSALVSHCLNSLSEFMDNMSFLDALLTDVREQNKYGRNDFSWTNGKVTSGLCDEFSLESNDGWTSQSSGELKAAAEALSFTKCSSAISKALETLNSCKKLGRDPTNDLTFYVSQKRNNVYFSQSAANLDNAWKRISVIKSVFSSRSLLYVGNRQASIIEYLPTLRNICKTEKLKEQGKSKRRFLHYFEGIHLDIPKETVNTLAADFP
Chain of Thyrotropin-releasing hormone receptor (Homo sapiens) (P34981 whole entry, looked up): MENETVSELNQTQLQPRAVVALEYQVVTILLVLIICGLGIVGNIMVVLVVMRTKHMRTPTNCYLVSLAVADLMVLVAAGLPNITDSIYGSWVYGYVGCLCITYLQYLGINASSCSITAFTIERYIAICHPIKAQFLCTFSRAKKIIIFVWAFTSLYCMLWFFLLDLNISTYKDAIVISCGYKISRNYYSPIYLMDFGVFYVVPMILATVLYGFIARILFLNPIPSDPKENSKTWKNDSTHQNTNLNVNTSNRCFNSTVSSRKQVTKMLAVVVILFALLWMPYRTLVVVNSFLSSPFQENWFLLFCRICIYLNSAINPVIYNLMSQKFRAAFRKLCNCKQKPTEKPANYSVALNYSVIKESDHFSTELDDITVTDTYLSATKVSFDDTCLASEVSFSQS
Chain of D(1A) dopamine receptor (Homo sapiens) (P21728 whole entry, looked up): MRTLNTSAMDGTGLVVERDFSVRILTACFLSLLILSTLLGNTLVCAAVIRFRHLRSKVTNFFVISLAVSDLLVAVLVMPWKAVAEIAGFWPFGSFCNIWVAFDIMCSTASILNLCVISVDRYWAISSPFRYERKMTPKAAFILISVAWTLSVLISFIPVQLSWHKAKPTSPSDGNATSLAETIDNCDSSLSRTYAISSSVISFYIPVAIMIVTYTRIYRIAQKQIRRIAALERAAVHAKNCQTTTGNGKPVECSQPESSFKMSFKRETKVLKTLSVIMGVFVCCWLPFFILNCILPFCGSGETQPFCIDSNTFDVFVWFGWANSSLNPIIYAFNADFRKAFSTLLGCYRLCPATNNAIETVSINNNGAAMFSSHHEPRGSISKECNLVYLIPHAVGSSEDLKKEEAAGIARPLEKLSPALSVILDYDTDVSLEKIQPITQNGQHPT

Turning to `COc1ccc2[nH]c3c(c2c1)CCNC3`, the Potency entry in assay [1], in assay [2], in assay [3] and in assay [4] was “inactive” throughout. For the same compound, the activation in assay [5] was 1.56% (inactive). For the same compound, the call in assay [6] was inactive.
On to `CCCCCCCCCCCCCC(=O)O[C@@H]1[C@@H](C)[C@@]2(O)[C@@H](C=C(CO)C[C@@]3(O)C(=O)C(C)=C[C@@H]23)C2C(C)(C)[C@@]21OC(C)=O` (some centres not stated), for which the Potency entry in assay [1], in assay [2] and in assay [7] was “inactive” each time. Besides, in assay [3], the Potency was 0.0041 µM (active). Moreover, the activation in assay [5] is 0.75% (inactive). In addition, in assay [7], the viability change is -19.6%.
On to `CC(C)NP(=O)(NC(C)C)OP(=O)(NC(C)C)NC(C)C`, for which the Potency result in assay [1], in assay [2], in assay [3] and in assay [4] was “inactive” in each case. In addition, the activation in assay [5] was -2.75% (inactive). In addition, in assay [6], the call was inactive.
Regarding `N[C@@H](CCl)C(=O)O`, the Potency entry in assay [1], in assay [2], in assay [3], in assay [4] and in assay [7] was “inactive” in each case. In assay [5], the activation is 1.31% (inactive). The viability change in assay [7] worked out at 4.83%. Moreover, the compound was called inactive in assay [6].
Consider `CN1CCC(c2c[nH]c3ccc(O)cc23)CC1`, for which the Potency entry in assay [1], in assay [3], in assay [4] and in assay [7] was “inactive” in each case. Also, in assay [2], the Potency is 6.31 µM (active). The activation in assay [5] is 1% (inactive). Moreover, the viability change in assay [7] was -1.47%. In addition, in assay [6], the call was inactive.
With `C[N+](C)(C)CC#CCN1CCCC1=O`, the Potency entry in assay [1], in assay [2], in assay [3], in assay [4] and in assay [7] was “inactive” each time. The activation in assay [5] is 57.8% (active). The viability change in assay [7] amounted to 2.69%. The compound was classed as inactive in assay [6].
In the case of `CCN1C[C@@]2(COC)C3[C@@H](OC)C4[C@@H]1C3([C@@H]1C[C@]3(O)[C@H](OC(=O)c5ccccc5)[C@@H]1[C@]4(OC(C)=O)[C@@H](O)[C@@H]3OC)[C@H](OC)C[C@H]2O`, the Potency entry in assay [8], in assay [2], in assay [3], in assay [4] and in assay [7] was “inactive” each time. Moreover, the viability change in assay [7] was determined as 0.88%. For the same compound, the compound was classed as inactive in assay [6].
`Oc1ccc2c3c1O[C@H]1c4[nH]c5ccccc5c4C[C@@]4(O)C(C2)N(CC2CC2)CCC314` (some centres not stated): the Potency entry in assay [1], in assay [2], in assay [3], in assay [4] and in assay [7] was “inactive” in each case. Moreover, in assay [5], the activation was 1.69% (inactive). The viability change in assay [7] was -8.87%. The compound was classed as inactive in assay [6].
On to `CCCN(CCC)[C@H]1CCc2c(F)ccc(O)c2C1`, for which the Potency entry in assay [1], in assay [2], in assay [3], in assay [4] and in assay [7] was “inactive” throughout. Moreover, the activation in assay [5] is -3.06% (inactive). In assay [7], the viability change is -8.48%. Also, the result in assay [6] was inactive.
Take `CCn1cnc2c(Nc3cccc(Cl)c3)nc(N[C@@H]3CCCC[C@@H]3N)nc21`: the Potency result in assay [1], in assay [2] and in assay [3] was “inactive” throughout. Moreover, in assay [4], the Potency was 4.61 µM (active). Moreover, the activation in assay [5] is 3.88% (inactive).
`CC(=O)c1c(O)c(C)c(O)c(Cc2c(O)c3c(c(C(=O)/C=C/c4ccccc4)c2O)OC(C)(C)C=C3)c1O`: the Potency entry in assay [1], in assay [2] and in assay [3] was “inactive” in each case. Also, the activation in assay [5] was 7.12% (inactive). Further, the compound was called inactive in assay [6].
In the case of `Cc1cc([C@@H]2CCCN2C)on1`, the Potency result in assay [1], in assay [2], in assay [3], in assay [4] and in assay [7] was “inactive” in each case. Moreover, in assay [7], the viability change came out at 4.53%. Also, the outcome in assay [6] was inactive.
In the case of `NCC(O)c1cc(O)c(O)cc1F` (configuration not stated), the Potency result in assay [1], in assay [3] and in assay [4] was “inactive” each time. In assay [2], the Potency is 2.51 µM (active). In addition, the activation in assay [5] is 1.38% (inactive). Besides, the result in assay [6] was inactive.
Take `CCCN(CCC)CCc1ccc(O)c(O)c1`: the Potency entry in assay [1], in assay [3], in assay [4] and in assay [7] was “inactive” in each case. In addition, in assay [2], the Potency is 1.78 µM (active). Besides, in assay [5], the activation was -3.94% (inactive). In addition, in assay [7], the viability change was -6.78%. Also, the compound was classed as inactive in assay [6].
`CCNC(=O)[C@H]1O[C@@H](n2cnc3c(N)ncnc32)[C@H](O)[C@@H]1O`: the Potency result in assay [1], in assay [2] and in assay [4] was “inactive” in each case. Besides, the compound was called inactive in assay [6].
As for `CC(N)Cc1c[nH]c2ccc(O)cc12` (configuration not stated), the Potency result in assay [1], in assay [3], in assay [4] and in assay [7] was “inactive” throughout. In addition, the activation in assay [5] was 1.38% (inactive). The viability change in assay [7] was -2.01%. The compound was classed as inactive in assay [6].
Regarding `CCN(CCCl)Cc1ccccc1Br`, the Potency result in assay [1], in assay [3] and in assay [4] was “inactive” in each case. In addition, the activation in assay [5] is -8% (inactive). The call in assay [6] was inactive.
